Data on 16 compounds can be found in PubChem BioAssay.

Structures are written as SMILES. Results filed as inconclusive are left out. For part of these data: Results with a measured potency or affinity are listed apart. The source made the active and inactive calls. Unless noted, how the calls were made is not given here.

A short description of assay [1]: polyglutamine-triggered caspase-3 activation inhibitors, cell-based (AID 1583). The following applies: polyglutamine-induced caspase-3 activation, cell assay; stronger effect = higher value;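 tested at 10 µM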.
A short description of assay [2]: inhibitors of polyQ aggregate elongation, biochemical, solid-phase synthetic aggregates, QA3 (AID 1585). The following applies: biotin-polyQ incorporation; EC50: measured here: elongation inhibition potency; inhibition: at 100 µM, stronger effect = higher value.
The nature of assay [3]: suppressors of polyQ aggregation in yeast, 75Q-TubU reporter (AID 1593). To be noted: Yeast 75Q polyglutamine aggregation reporter.
Assay [4] in a line: rescue of polyQ-huntingtin neuronal dysfunction in worms, whole organism, C. elegans mechanosensory neurons, N-terminal huntingtin (AID 1599). To be noted: touch response, stronger effect = higher value.
A short description of assay [5]: inhibitors of mitochondrial cytochrome c release, biochemical, purified mitochondria (AID 1603).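 Further: mouse liver mitochondria challenged with calcium chloride; signal normalized to the plate average as 100%.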 To be noted: stronger effect = lower value.
Assay [6] is described as follows: inhibitors of polyQ protein aggregation (AID 1604). To be noted: polyglutamine-induced protein aggregation inhibition assay; stronger effect = higher value; tested at 2.5 µM.
Assay [7] has as its target ATP-dependent translocase ABCB1 (Homo sapiens) (UniProt P08183). Put plainly: MDR1 (ABCB1) efflux transporter inhibition, cell-based (AID 377; in the data active means fluorescence slope change above about 50%). To be noted: MDR1-expressing cells, fluorescent substrate accumulation slope; stronger effect = higher value; concentration not given here.
Assay [8] is described as follows: protection of motor neurons from glutamate death, cell-based, TUNEL DNA degradation staining, MNGlu (AID 1594). To be noted: glutamate-induced death, at 1 µM, stronger effect = higher value.
A short description of assay [9]: mitochondrial permeability transition inhibitors (AID 1580). To be noted: isolated mitochondria, permeability transition inhibition.

Sequence of ATP-dependent translocase ABCB1 (Homo sapiens) (P08183 whole entry, looked up): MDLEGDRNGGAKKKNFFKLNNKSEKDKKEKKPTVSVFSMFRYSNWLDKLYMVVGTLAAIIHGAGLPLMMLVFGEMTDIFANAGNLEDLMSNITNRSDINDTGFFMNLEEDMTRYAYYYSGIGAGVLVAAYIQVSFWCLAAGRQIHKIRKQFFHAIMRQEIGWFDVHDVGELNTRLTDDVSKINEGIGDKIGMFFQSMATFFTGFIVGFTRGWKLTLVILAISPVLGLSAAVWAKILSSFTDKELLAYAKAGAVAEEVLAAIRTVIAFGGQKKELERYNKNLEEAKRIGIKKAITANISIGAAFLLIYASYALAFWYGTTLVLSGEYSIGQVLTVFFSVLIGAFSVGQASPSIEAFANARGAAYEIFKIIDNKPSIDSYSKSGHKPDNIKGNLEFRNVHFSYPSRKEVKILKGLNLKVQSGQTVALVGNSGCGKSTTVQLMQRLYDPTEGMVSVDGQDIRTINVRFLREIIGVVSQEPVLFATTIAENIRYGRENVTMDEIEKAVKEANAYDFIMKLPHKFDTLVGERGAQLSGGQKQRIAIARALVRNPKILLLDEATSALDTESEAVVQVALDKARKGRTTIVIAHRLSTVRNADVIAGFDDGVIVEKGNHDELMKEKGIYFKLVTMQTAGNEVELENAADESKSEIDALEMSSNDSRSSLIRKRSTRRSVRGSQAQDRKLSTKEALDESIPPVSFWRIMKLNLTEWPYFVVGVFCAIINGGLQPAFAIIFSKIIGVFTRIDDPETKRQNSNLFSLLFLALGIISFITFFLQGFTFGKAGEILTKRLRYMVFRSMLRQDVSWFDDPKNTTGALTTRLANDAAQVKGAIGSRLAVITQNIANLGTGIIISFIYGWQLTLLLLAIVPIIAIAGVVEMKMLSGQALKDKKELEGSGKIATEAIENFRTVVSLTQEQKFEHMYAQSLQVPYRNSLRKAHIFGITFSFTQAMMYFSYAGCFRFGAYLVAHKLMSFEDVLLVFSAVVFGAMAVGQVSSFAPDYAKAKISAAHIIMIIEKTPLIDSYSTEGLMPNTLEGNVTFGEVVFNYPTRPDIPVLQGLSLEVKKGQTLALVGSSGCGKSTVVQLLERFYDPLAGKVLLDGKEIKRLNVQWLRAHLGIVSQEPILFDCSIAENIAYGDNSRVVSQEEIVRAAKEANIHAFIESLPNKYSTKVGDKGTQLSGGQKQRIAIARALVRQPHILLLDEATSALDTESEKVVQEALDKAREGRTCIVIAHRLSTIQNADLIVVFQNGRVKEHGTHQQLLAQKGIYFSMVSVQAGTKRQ

With `Cc1ccc(C(C)C)cc2c(C)ccc1-2`, the inhibition in assay [1] was found to be 0.23%. Besides, in [2], the EC50 turned out to be 57 µM and the inhibition is 73.4% (active). This compound registered a score in [3] of -2.73. The compound further returned a rescue above control in assay [4] of 1.94. For the same compound, the cytochrome c release ratio in assay [5] stood at 3.4. Further, the inhibition of aggregation in [6] was found to be 30.6%.

`O=C(CCBr)N1CCN(C(=O)CCBr)CC1`: the inhibition in assay [1] is -31.6%. The score in assay [3] was 0.93. The rescue above control in assay [4] is 9.78. Moreover, the cytochrome c release ratio in [5] stood at 0.86. The inhibition of aggregation in assay [6] amounted to 52.8%.

Consider `Cn1c(=O)c2c(ncn2C)n(C)c1=O`, for which, in assay [1], the inhibition is 5.72%. In assay [3], this compound showed a score of 1.32. The compound also displayed a rescue above control in [4] of 4.29. Besides, in assay [5], the cytochrome c release ratio was 1.5. Also, the inhibition of aggregation in assay [6] worked out at 74.9%.

Turning to `CCN(CC)CCOC(=O)C(c1ccccc1)c1ccccc1`, the inhibition in [1] amounted to 11.6%. The same compound registered a score in [3] of 0.88. In addition, the rescue above control in [4] worked out at 8.76. Besides, in [5], the cytochrome c release ratio worked out at 1.09. The inhibition of aggregation in assay [6] stood at 66.7%.

As for `Cc1nnc(NS(=O)(=O)c2ccc(N)cc2)s1`, the fluorescence slope change in assay [7] is 9.7% (inactive). Besides, in [1], the inhibition is 18.6%. The score in assay [3] amounted to 1.23. Moreover, the protection in assay [8] was 35% (active). In assay [4], this compound had a rescue above control of -5.75. Besides, the cytochrome c release ratio in [5] worked out at 1.01. For the same compound, in assay [6], the inhibition of aggregation was determined as 68.2%.

`Cc1cc(NC(=O)C2=C(O)c3ccccc3S(=O)(=O)N2C)no1`: the inhibition in assay [1] stood at 49.9%. For the same compound, the score in [3] stood at 0.18. In assay [4], this compound registered a rescue above control of -11.8. Moreover, the cytochrome c release ratio in assay [5] is 1.04. Besides, the inhibition of aggregation in assay [6] was determined as 72.2%.

Take `CCN(CC)CCNc1ccc(CO)c2sc3ccccc3c(=O)c12`: in assay [7], the fluorescence slope change was -2.7% (inactive). Further, the figures for the inhibition in [1] and in assay [2] were 2.1% and 82.8% (active), respectively. In assay [2], the EC50 was 71 µM. In addition, the score in [3] is 1.79. This compound showed a rescue above control in assay [4] of -7.32. Further, the cytochrome c release ratio in assay [5] came out at 1.54. Further, in assay [6], the inhibition of aggregation is 91.6%.

As for `CSc1ccc2c(c1)C(N1CCN(C)CC1)Cc1ccccc1S2` (stereo not given), the inhibition in assay [1] was 7.11%. For the same compound, the score in assay [3] came to 0.84. For the same compound, the rescue above control in assay [4] is 0. Moreover, the cytochrome c release ratio in assay [5] was determined as 4.27. The inhibition of aggregation in [6] was found to be 80.6%.

Take `Oc1c(Cl)cc(Cl)cc1Sc1cc(Cl)cc(Cl)c1O`: the EC50 in [9] was 0.3 µM (active). In addition, in assay [1], the inhibition was -9.02%. In addition, the score in assay [3] was -0.24. This compound also gave a rescue above control in assay [4] of 9.15. In addition, the cytochrome c release ratio in [5] was found to be 0.74. The inhibition of aggregation in [6] was -7.69%.

With `CN(C)/N=N/c1nc[nH]c1C(N)=O`, the inhibition in [1] was found to be 17.5%. The compound further came in with a score in assay [3] of 1.36. Further, the rescue above control in assay [4] was -5.12. In assay [5], the cytochrome c release ratio is 0.99. Also, in assay [6], the inhibition of aggregation came out at 9.26%.

Regarding `CC1=C(C(=O)O)N2C(=O)[C@@H](NC(=O)[C@H](N)C3=CCC=CC3)[C@H]2SC1`, the inhibition in [1] is -6.99%. This compound had a score in assay [3] of 1.49. The rescue above control in [4] worked out at 19. The cytochrome c release ratio in assay [5] turned out to be 0.86. In assay [6], the inhibition of aggregation is 74.7%.

As for `CNC[C@H](O)c1cccc(O)c1`, the inhibition in assay [1] was -27.4%. In [3], this compound came in with a score of 1.21. In [4], this compound displayed a rescue above control of -6.19. Also, the cytochrome c release ratio in assay [5] was found to be 0.84. Further, in assay [6], the inhibition of aggregation was 47.4%.

Take `NC(CO)C(=O)NNCc1ccc(O)c(O)c1O` (stereo not given): in [1], the inhibition stood at 5.62%. Further, in [3], the score is 1.68. The rescue above control in [4] stood at 7.52. Also, the cytochrome c release ratio in [5] worked out at 0.53. Also, the inhibition of aggregation in assay [6] was 89.7%.

In the case of `C=C1c2cccc(O)c2C(O)=C2C(=O)[C@]3(O)C(O)=C(C(N)=O)C(=O)[C@@H](N(C)C)[C@@H]3[C@@H](O)[C@H]12`, in assay [1], the inhibition was -86.7%. Moreover, in assay [2], the EC50 turned out to be 132 µM and the inhibition is 60% (active). This compound also returned a score in assay [3] of 0.99. In assay [4], this compound showed a rescue above control of 0. Besides, the cytochrome c release ratio in assay [5] stood at 0.49. Moreover, the inhibition of aggregation in [6] amounted to 29.5%.

Consider `NC(=O)c1ccc([N+](=O)[O-])cc1Cl`, for which the inhibition in assay [1] amounted to 5.22%. In addition, in [3], the score was found to be 1.24. This compound also had a rescue above control in [4] of 31.2. Also, in assay [5], the cytochrome c release ratio turned out to be 1.06. For the same compound, the inhibition of aggregation in assay [6] is 82.5%.

On to `Cc1cc(=O)[nH]c(=S)[nH]1`, for which the inhibition in [1] is -32.8%. The same compound had a score in [3] of 1.08. Besides, in assay [4], the rescue above control was -4.23. Moreover, in assay [5], the cytochrome c release ratio came to 0.82. Moreover, the inhibition of aggregation in assay [6] came to 69.4%.

For orientation: inhibition means the change of the read-out against control, counted positive when it falls. Usually EC50 stands for the concentration at which the effect is half-maximal.
